Bioassay records as filed in PubChem BioAssay.
C diff growth – C. difficile growth inhibitors, primary screen, HTS. AID 1259249, 2017. hit rate 0.25% among 86,000. growth activity, negative = inhibition, % at 16 µg/mL (by protocol). Clostridium difficile clinical isolate growth, OD600, 24 h; active compounds read low;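 active = mean growth activity at or below -80% and every replicate also at or below -80%; inconclusive = mean at or below -80% but some replicate above -80%; inactive = mean growth activity above -80%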
Pf Dd2 growth – P. falciparum Dd2 growth inhibitors, primary screen, SYBR Green fluorescence, single dose replicates | 72 h; active compounds read low | activity change, % at 10 µM | hit rate 2.3% among 94,000 | AID 1159554, 2015; in the data active = activity change below about -80%; inconclusive = no clear call, values can overlap the other calls
T cruzi growth-1 – T. cruzi intracellular proliferation inhibitors, primary screen, cell-based, beta-gal Tulahuen parasites, NIH3T3 host, luminescence; T. cruzi beta-gal in NIH3T3, GalScreen luminescence, 90 h; inhibition, % at 8.34 µM; hit rate 5.9% among 77,000; AID 624255, 2012;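 active = mean inhibition above about 93%, with at least 55% of replicates each passing it, limit read from the data, passing the limit was not always enough; inconclusive = only one of those two conditions holds; inactive = neither condition holds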
T cruzi growth-2 – T. cruzi intracellular proliferation inhibitors, confirmation, cell-based, NIH3T3 host, beta-gal parasite, luminescence, cherry-pick; inhibition, % at 8.35 µM; shares compounds with T cruzi growth-1; hit rate 72% among 5,600; T. cruzi beta-gal in NIH3T3, GalScreen luminescence, 90 h; AID 651739, 2012;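 active = mean replicate inhibition above about 95% and at least 55% of replicates individually reaching it, limit read from the data; inconclusive = only one of the two criteria is met; inactive = neither criterion is met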
T cruzi growth-3 – inhibitors of intracellular T. cruzi replication, confirmation, NIH3T3 host cells, beta-gal parasites, cherry-pick, set 2; inhibition, % at 2.09 µM; hit rate 21% among 5,600; T. cruzi beta-gal in NIH3T3, GalScreen luminescence, 90 h; shares compounds with T cruzi growth-1;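 active = mean inhibition above about 95%, with at least 55% of replicates also reaching it, limit read from the data; inconclusive = meets just one of the two conditions; inactive = meets neither condition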
3T3 cytotox – cytotoxicity in mouse NIH/3T3 fibroblasts, confirmation, cytotoxicity control for T. cruzi proliferation inhibitor project, cell-based, cherry-pick, single point; shares compounds with T cruzi growth-1; NIH/3T3 viability, CellTiter-Glo ATP luminescence, 90 h; cytotoxicity (signal decrease), % at 8.35 µM; hit rate 14% among 5,600;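 active = mean signal decrease across replicates above about 35% based on untreated-well scatter, with enough replicates individually passing, limit read from the data; inconclusive = no rule stated though some were filed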
3T3 cytotox 2 – NIH/3T3 fibroblast cytotoxicity, confirmation, cytotoxicity control, cell-based, cherry-pick, single point, set 2 | shares compounds with T cruzi growth-1 | NIH/3T3 viability, CellTiter-Glo ATP luminescence, 90 h | inhibition, % at 24.9 µM | hit rate 56% among 5,600 | AID 651744, 2012;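 active = mean loss of cell viability signal at or above a set limit, and enough replicates individually reaching it; inconclusive = meets only the mean limit or only the replicate share; inactive = meets neither condition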
A number is an active result. Hits are enriched below; roughly 6.8% of the tested compounds scored in any of these assays.

For COc1ccc(CN(C)C[C@@H]2Oc3c(NC(=O)Nc4ccc(OC)cc4)cccc3C(=O)N([C@H](C)CO)C[C@@H]2C)cc1 the results were C diff growth inactive, Pf Dd2 growth inactive and T cruzi growth-1 inactive.
For CO[C@@H]1CN(C)C(=O)c2ccc(NS(=O)(=O)c3ccc(C)cc3)cc2OC[C@H](C)NC[C@@H]1C the results were C diff growth inactive, Pf Dd2 growth inactive and T cruzi growth-1 inactive.
O=C(C[C@@H]1CC[C@H]2[C@@H](COC[C@H](O)CN2C(=O)Nc2ccc(Cl)cc2)O1)NCCc1ccncc1 was read as C diff growth inactive, Pf Dd2 growth inactive, T cruzi growth-1 128.5, T cruzi growth-2 inactive, T cruzi growth-3 inactive, 3T3 cytotox inactive and 3T3 cytotox 2 inactive.
`CN1C(=O)c2cc(NS(=O)(=O)c3ccccc3Cl)ccc2OC[C@H]2O[C@@H](CC(=O)O)CC[C@H]21` gave C diff growth inactive, Pf Dd2 growth inactive and T cruzi growth-1 inactive.
Screening CO[C@@H]1CN(C)C(=O)c2ccc(NS(=O)(=O)c3ccc(-c4ccccc4)cc3)cc2OC[C@@H](C)NC[C@@H]1C returned C diff growth inactive and Pf Dd2 growth inactive.
For COc1ccc(S(=O)(=O)Nc2ccc3c(c2)C(=O)N([C@@H](C)CO)C[C@@H](C)[C@@H](CN(C)S(=O)(=O)c2cccs2)OCCCC[C@H](C)O3)cc1 the results were C diff growth inactive, Pf Dd2 growth inactive and T cruzi growth-1 inactive.
`C/C=C/c1ccc2c(c1)O[C@@H](CN(C)C(=O)c1ccccc1)[C@H](C)CN([C@@H](C)CO)S2(=O)=O` gave C diff growth inactive and Pf Dd2 growth inactive.
For CC(C)CC#Cc1ccc([C@@H]2[C@@H](CO)N3C(=O)CN(C(=O)NC4CCCC4)C[C@@H]23)cc1 the results were C diff growth inactive and Pf Dd2 growth inactive.
For CCCNC(=O)N(C)C[C@@H]1Oc2cc(C#Cc3cccc(F)c3)ccc2S(=O)(=O)N([C@H](C)CO)C[C@H]1C the results were C diff growth inactive, Pf Dd2 growth inactive, T cruzi growth-1 inconclusive, T cruzi growth-2 106, T cruzi growth-3 inactive, 3T3 cytotox 47 and 3T3 cytotox 2 94.
`OC[C@@H]1Nc2ccc(-c3cccc(F)c3)cc2[C@H]2[C@@H]1CCN2Cc1ccc(F)cc1` gave C diff growth inactive, Pf Dd2 growth inactive, T cruzi growth-1 102.6, T cruzi growth-2 107.8, T cruzi growth-3 115.3, 3T3 cytotox inactive and 3T3 cytotox 2 103.0.
For COCC(=O)N(C)C[C@@H]1Oc2cc(-c3cccnc3)ccc2S(=O)(=O)N([C@H](C)CO)C[C@@H]1C the results were C diff growth inactive, Pf Dd2 growth inactive and T cruzi growth-1 inactive.
`O=C(C[C@H]1C[C@H]2c3cc(NC(=O)Nc4ccccc4F)ccc3O[C@H]2[C@H](CO)O1)NC1CCCC1` gave Pf Dd2 growth inactive and T cruzi growth-1 inactive.
For CO[C@@H]1CN(C)C(=O)c2cc(NC(=O)C3CC3)ccc2OC[C@H](C)N(C(=O)c2ccccc2F)C[C@@H]1C the results were C diff growth inactive, Pf Dd2 growth inactive and T cruzi growth-1 inactive.
`C[C@@H]1CN([C@H](C)CO)C(=O)Cc2cc(NC(=O)Nc3ccc(C(F)(F)F)cc3)ccc2O[C@@H]1CN(C)Cc1ccc(C(=O)Nc2ccccc2N)cc1` gave C diff growth inactive, Pf Dd2 growth inactive, T cruzi growth-1 inconclusive, T cruzi growth-2 100, T cruzi growth-3 106, 3T3 cytotox 55 and 3T3 cytotox 2 97.
`COc1ccc(NC(=O)Nc2ccc3c(c2)[C@@H]2C[C@@H](CC(=O)NCCc4ccccc4)O[C@H](CO)[C@@H]2O3)cc1` gave C diff growth inactive, Pf Dd2 growth inactive, T cruzi growth-1 132.8, T cruzi growth-2 104.6, T cruzi growth-3 inactive, 3T3 cytotox inactive and 3T3 cytotox 2 inactive.
C[C@@H]1CN([C@@H](C)CO)S(=O)(=O)c2ccc(-c3ccccc3)cc2O[C@H]1CN(C)S(=O)(=O)c1ccccc1F was read as C diff growth inactive, Pf Dd2 growth -84, T cruzi growth-1 124, T cruzi growth-2 99, T cruzi growth-3 105, 3T3 cytotox 56 and 3T3 cytotox 2 66.
C[C@@H]1CCCCO[C@@H](CN(C)C(=O)Nc2ccc(C(F)(F)F)cc2)[C@@H](C)CN([C@H](C)CO)C(=O)c2cc(NC(=O)NC3CCCCC3)ccc2O1 was read as C diff growth inactive and Pf Dd2 growth inactive.
CN(C)C(=O)c1cccc(-c2ccc([C@H]3[C@@H](CO)N4CCCCN(CCC(F)(F)F)C[C@H]34)cc2)c1 was read as C diff growth inactive, Pf Dd2 growth inactive, T cruzi growth-1 103, T cruzi growth-2 99, T cruzi growth-3 inactive, 3T3 cytotox inactive and 3T3 cytotox 2 inactive.
`C[C@H](CO)N1C[C@H](C)[C@@H](CN(C)C(=O)CC2CC2)Oc2ncc(C#CC3CC3)cc2C1=O` gave C diff growth inactive, Pf Dd2 growth inactive and T cruzi growth-1 inactive.
`COc1ccc(-c2ccc3c(c2)O[C@H](CN(C)Cc2cccnc2)[C@@H](C)CN([C@@H](C)CO)S3(=O)=O)cc1` gave C diff growth inactive and Pf Dd2 growth inactive.
`O=C(C[C@@H]1CC[C@@H](NC(=O)Nc2ccccc2F)[C@H](CO)O1)NCc1ccc(-c2ccccc2)cc1` gave C diff growth inactive and Pf Dd2 growth inactive.
For CC(C)NC(=O)N1CCCCN2[C@@H](CO)[C@@H](c3ccc(C#CC4CC4)cc3)[C@@H]2C1 the results were C diff growth inactive, Pf Dd2 growth inactive, T cruzi growth-1 106.9, T cruzi growth-2 110.8, T cruzi growth-3 inactive, 3T3 cytotox inactive and 3T3 cytotox 2 48.7.
